Measured values from the supplement of paper PMC3334620.
Whole data set: some 33,000 sequences, median “E-score (-0.5 to 0.5)” near -8e-05, cut for the highest 2% near 0.23. This excerpt belongs to a sample that is enriched for the highest values.

These sequences were tested against T1, Nrg2 (UniProt P38082) (assay: PBM E-score (8-mer binding enrichment) (E-score (-0.5 to 0.5)); higher = stronger / more preferred TF binding). Settings: protein concentration: 100 nM; construct: GST-full length.
T1 sequence: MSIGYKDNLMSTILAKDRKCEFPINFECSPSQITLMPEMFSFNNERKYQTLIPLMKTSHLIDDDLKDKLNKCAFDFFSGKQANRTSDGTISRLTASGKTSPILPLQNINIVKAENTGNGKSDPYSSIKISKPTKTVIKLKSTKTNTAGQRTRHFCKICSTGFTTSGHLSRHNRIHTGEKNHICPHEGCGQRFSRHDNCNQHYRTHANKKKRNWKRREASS
Description: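 Universal 'all 10-mer' protein binding microarrays (Agilent AMADID 015681) probed with GST-tagged S. cerevisiae TFs (full-length or DBD) made by in vitro transcription/translation (PURExpress), about 100-200 nM. Bound TF was detected with fluorescent anti-GST. Each ungapped 8-mer (which stands for itself and its reverse complement) is scored by the PBM enrichment score (E-score), a modified Wilcoxon-Mann-Whitney statistic from -0.5 to +0.5, computed with the Universal PBM Analysis Suite. Scale: above 0.35 generally sequence-specific binding.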

Going from GATCAACA to AATCAACA, the “PBM E-score” value rises from -0.0582 to 0.239.

First: TATCAACA
Second: ATCGCATG
The “PBM E-score” value of the first is lower: 0.0479 for the first, 0.188 for the second.

Going from CCTCCAAA to CCTACGCA, the “PBM E-score” value falls from -0.0762 to -0.133.

Compared with CGGCCGCA, AATATCGA is higher in “PBM E-score” value: 0.0157 for the first, 0.244 for the second.

First: AATATCGC
Second: GATATCGA
The “PBM E-score” value of the first is higher: 0.104 for the first, 0.0243 for the second.

Going from CATATCGA to TATATCGA, the “PBM E-score” value rises from 0.118 to 0.278.

Compared with AATATCGG, CGCTTATC is lower in “PBM E-score” value: 0.137 for the first, -0.0744 for the second.

Compared with CTGCTTTA, ATGCTTTA is lower in “PBM E-score” value: 0.23 for the first, -0.178 for the second.

Going from CTGCTTTC to GGGTTTAC, the “PBM E-score” value falls from 0.104 to -0.0342.

Going from AATTCAGG to AATTCAAC, the “PBM E-score” value falls from 0.336 to 0.256.

First: AATTCAAG
Second: AATTCTAT
The “PBM E-score” value of the first is higher: 0.0675 for the first, -0.0322 for the second.

Compared with AATTCTAG, AATTCAGA is higher in “PBM E-score” value: -0.027 for the first, 0.0972 for the second.

Compared with GATTCAAC, AATTCAGT is lower in “PBM E-score” value: 0.00265 for the first, -0.0207 for the second.

First: AATTCTAC
Second: AAGACTCA
The “PBM E-score” value of the first is higher: 0.231 for the first, -0.249 for the second.

Compared with TCCGTACA, ACACGTCC is lower in “PBM E-score” value: 0.146 for the first, -0.254 for the second.

Going from AGCTTTCG to GATACTAC, the “PBM E-score” value rises from -0.106 to 0.13.

Compared with CGAGTTCC, AACCGCGA is higher in “PBM E-score” value: 0.0649 for the first, 0.256 for the second.

First: AACCGCGT
Second: TACCGCGA
The “PBM E-score” value of the first is higher: 0.0966 for the first, 0.0041 for the second.

Going from CCATGCCC to ACTAAATG, the “PBM E-score” value rises from -0.111 to -0.0439.

Compared with AGCATATC, CGCATATA is lower in “PBM E-score” value: 0.0744 for the first, 0.0344 for the second.

Compared with CGCATATC, ATAGTAAA is lower in “PBM E-score” value: 0.293 for the first, 0.203 for the second.

Going from ATAGTAGC to ATAGTAGA, the “PBM E-score” value falls from 0.25 to 0.102.

Compared with ATAGTAAT, ATAGTAAC is lower in “PBM E-score” value: 0.234 for the first, 0.074 for the second.

First: ATAGTAGG
Second: GAAAGGCA
The “PBM E-score” value of the first is higher: 0.0354 for the first, -0.0231 for the second.

First: ACGAAGCC
Second: GCTCCAAA
The “PBM E-score” value of the first is higher: -0.0825 for the first, -0.202 for the second.

Going from TCAATGCA to AGTCTCGG, the “PBM E-score” value rises from -0.183 to -0.0965.

First: ATAATCGA
Second: ATAATCGC
The “PBM E-score” value of the first is higher: 0.0835 for the first, -0.0299 for the second.

Compared with ATAATCAG, ATAATCCG is lower in “PBM E-score” value: 0.0745 for the first, 0.0659 for the second.

Compared with ATAATCCA, ATAATCGG is higher in “PBM E-score” value: 0.128 for the first, 0.246 for the second.

Going from ATAATCAA to ATAATCAT, the “PBM E-score” value rises from 0.0599 to 0.235.

Going from ATAATCCC to TCCTATAA, the “PBM E-score” value falls from 0.24 to -0.0317.

First: CAAACCAA
Second: CTATAGGA
The “PBM E-score” value of the first is higher: 0.214 for the first, -0.0776 for the second.

First: CATGGTTC
Second: ATGCAAGC
The “PBM E-score” value of the first is lower: 0.0101 for the first, 0.0922 for the second.

Compared with ATCTAACC, AAGGATTC is lower in “PBM E-score” value: 0.0422 for the first, -0.124 for the second.

First: GACCAAGA
Second: ATGCCCAT
The “PBM E-score” value of the first is higher: 0.0552 for the first, -0.093 for the second.

Going from ACCATCGC to CGTTTCAC, the “PBM E-score” value falls from 0.139 to -0.00605.

First: GGAGACCC
Second: CGAGACCC
The “PBM E-score” value of the first is lower: 0.076 for the first, 0.263 for the second.

Compared with CGAGACCG, CTTGCGTC is higher in “PBM E-score” value: -0.0751 for the first, -0.00183 for the second.

First: ATTGCGTA
Second: ATTGCGTC
The “PBM E-score” value of the first is lower: 0.145 for the first, 0.237 for the second.

Going from GTGCCAAA to AGCATCGC, the “PBM E-score” value falls from -0.0122 to -0.0887.

Compared with CGTCACAA, CGTCACAC is lower in “PBM E-score” value: 0.0516 for the first, -0.0186 for the second.

Compared with CGTCACAG, GTATAGCA is lower in “PBM E-score” value: 0.282 for the first, 0.078 for the second.

Compared with CAACAGGC, ACACAGGC is higher in “PBM E-score” value: -0.129 for the first, 0.0691 for the second.

First: CAACAGGA
Second: ACACAGGG
The “PBM E-score” value of the first is lower: -0.152 for the first, 0.238 for the second.

Going from ATACAGGC to ATACAGGA, the “PBM E-score” value rises from -0.0144 to -0.00019.

Going from CAACAGGG to ATACAGGG, the “PBM E-score” value falls from 0.312 to 0.274.

Compared with ACACAGGA, ACAGAGGC is lower in “PBM E-score” value: -0.0296 for the first, -0.172 for the second.

Compared with ATTGTGCA, GCGTTAGA is lower in “PBM E-score” value: 0.0869 for the first, 0.0176 for the second.

First: ACTTGGAG
Second: CTAATATA
The “PBM E-score” value of the first is lower: -0.108 for the first, 0.13 for the second.

Going from ATAATATA to CTTATAAA, the “PBM E-score” value falls from 0.268 to 0.131.

Going from GTTATAAA to ATAATAAA, the “PBM E-score” value rises from 0.0259 to 0.224.

Compared with ATAATACC, TTTATAAA is higher in “PBM E-score” value: 0.171 for the first, 0.245 for the second.

Going from ATAATACA to CTAATAAA, the “PBM E-score” value falls from 0.282 to 0.259.

Compared with ATAATACG, ATAATATG is higher in “PBM E-score” value: 0.18 for the first, 0.198 for the second.

Going from TTAATAAA to AGCAGACT, the “PBM E-score” value falls from 0.201 to -0.138.

First: CCGCCTGA
Second: TCCAGAAA
The “PBM E-score” value of the first is lower: -0.0981 for the first, 0.0185 for the second.

Compared with CCTCCTCC, ATGTCCTC is higher in “PBM E-score” value: -0.283 for the first, 0.0325 for the second.

Going from ATTGTCGA to ATTGTCGC, the “PBM E-score” value rises from 0.0199 to 0.136.

Compared with ATTGTCGG, CTACAAAG is lower in “PBM E-score” value: 0.247 for the first, 0.116 for the second.

Going from ACAGCGCA to AGTAATAT, the “PBM E-score” value rises from 0.00939 to 0.137.

First: GGGCCCAA
Second: GGCCCCAA
The “PBM E-score” value of the first is higher: 0.244 for the first, -0.0979 for the second.

Going from GGGGCCCA to CGCCCCAG, the “PBM E-score” value falls from 0.117 to 0.0362.

Going from CGCCCCAA to TGGGCCCA, the “PBM E-score” value rises from 0.261 to 0.306.

Going from GGGCCCAC to AGGGCCCA, the “PBM E-score” value rises from 0.203 to 0.359.

Going from ATGGCCCA to CGGGCCCA, the “PBM E-score” value falls from -0.0568 to -0.128.

Compared with AAGGCCCA, CGCCCCCA is lower in “PBM E-score” value: -0.13 for the first, -0.194 for the second.

First: TAATTCCA
Second: GCGCTTCC
The “PBM E-score” value of the first is higher: 0.0521 for the first, -0.0589 for the second.

Compared with AAGGAAAA, GCGGAATA is higher in “PBM E-score” value: 0.0535 for the first, 0.0652 for the second.

Compared with CTTTGGGA, AAACCCAC is higher in “PBM E-score” value: -0.076 for the first, 0.218 for the second.

First: GACTGAGA
Second: CAACTTAG
The “PBM E-score” value of the first is lower: -0.102 for the first, 0.221 for the second.

Compared with CTGCTCGA, AGGGCCCC is lower in “PBM E-score” value: 0.073 for the first, 0.0359 for the second.

Compared with AGGGCCCT, AGGGCCCG is lower in “PBM E-score” value: 0.432 for the first, 0.0729 for the second.

First: TCCAATAA
Second: CGACAGCC
The “PBM E-score” value of the first is higher: 0.0718 for the first, 0.026 for the second.

First: CGCCGTGC
Second: CAGCCTAG
The “PBM E-score” value of the first is higher: 0.0708 for the first, 0.0198 for the second.

Compared with GGTGCAAC, AGTTTCAG is higher in “PBM E-score” value: -0.13 for the first, -0.0621 for the second.

First: AGTTTCAC
Second: AGTTTCAT
The “PBM E-score” value of the first is lower: 0.0923 for the first, 0.274 for the second.

Going from CTGAGAAC to AATACTAT, the “PBM E-score” value falls from 0.0907 to 0.0268.

First: CATACTAC
Second: AATACTAG
The “PBM E-score” value of the first is lower: 0.151 for the first, 0.241 for the second.

Going from CATACTAG to AATACTAC, the “PBM E-score” value falls from 0.248 to 0.0385.

First: CATACTAA
Second: CAATTTAC
The “PBM E-score” value of the first is lower: 0.114 for the first, 0.12 for the second.

Going from ACGAATTG to AGTGACTA, the “PBM E-score” value falls from 0.0986 to -0.133.

First: TAGCAACA
Second: GAACAGAA
The “PBM E-score” value of the first is higher: 0.135 for the first, 0.0366 for the second.

Going from GGTCTGAC to AGACAATA, the “PBM E-score” value rises from 0.0413 to 0.204.

Going from CGACAATC to GGACAAGA, the “PBM E-score” value rises from 0.009 to 0.159.

Going from CGACAATA to GGACAATA, the “PBM E-score” value rises from 0.235 to 0.239.

Compared with GGACAAAA, CAATTATA is lower in “PBM E-score” value: 0.159 for the first, 0.0143 for the second.
